Sampled rows, rich in hits. Any-hit rate of the full collection: about 7%.
ADAM10 inh: inhibits human ADAM10; recombinant ADAM10, EDANS/DABCYL FRET peptide cleavage, 3 h; 0.62% of 370,000 active; inhibition, % at 7 µM;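 active = inhibition above a per-campaign cutoff equal to the mean of compounds falling between control-based bounds plus 3 SD, cut at about 20% in these data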;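 note: 0% = DMSO wells while the 100% control is not disclosed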
rCAG binder: binds r(CAG) RNA repeats; r(CAG) RNA repeat, TO-PRO-1 dye displacement fluorescence; inhibition, % at 3 µM; 1.3% of 370,000 active;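 active = inhibition above the plate cutoff, the mean of all test compounds on that plate plus 3 SD, cut at about 35% in these data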;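 note: 0% = DMSO alone and 100% = 100 µM mitoxantrone as full dye displacement; higher means more dye released from RNA so lower well fluorescence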
NR3A LBD binder: modulators (binders) of human NR3A ligand-binding domain. NR3A LBD differential scanning fluorimetry, Tm shift; 0% = protein alone, 100% = glycine-bound protein. 2.5% of 340,000 active. Tm shift relative to glycine control, % at 25 µM;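 active = melting temperature shift of at least 10% of the positive control shift, at one fixed dose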
ADAM17 inh: inhibits human ADAM17; P78536; recombinant ADAM17, EDANS/DABCYL FRET peptide cleavage; inhibition, % at 6.95 µM; 0.83% of 370,000 active;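 active = inhibition above the mean of compounds lying between control limits plus 3 SD, set per campaign, cut at about 8.5% in these data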;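 note: 0% = DMSO-only wells as the low control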
proKLK7 act: proKLK7 (human) activation, primary screen | P49862 | purified proKLK7, EDANS-DABCYL substrate fluorescence; 100% is mature enzyme control, 0% vehicle | activation, % at 7 µM | 0.9% of 370,000 active;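 active = activation above the mean of all tested compounds plus 3 SD, computed per campaign excluding outliers beyond control limits, cut at about 13% in these data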
AHR act: activators of human aryl hydrocarbon receptor | P35869 | AHR-responsive luciferase reporter cells, luminescence | activation, % at 5 µM | 2.5% of 320,000 active; in the data active = activation above about 47%;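 note: 0% = vehicle wells and 100% = reference agonist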
Target sequence (P35869 whole entry, looked up): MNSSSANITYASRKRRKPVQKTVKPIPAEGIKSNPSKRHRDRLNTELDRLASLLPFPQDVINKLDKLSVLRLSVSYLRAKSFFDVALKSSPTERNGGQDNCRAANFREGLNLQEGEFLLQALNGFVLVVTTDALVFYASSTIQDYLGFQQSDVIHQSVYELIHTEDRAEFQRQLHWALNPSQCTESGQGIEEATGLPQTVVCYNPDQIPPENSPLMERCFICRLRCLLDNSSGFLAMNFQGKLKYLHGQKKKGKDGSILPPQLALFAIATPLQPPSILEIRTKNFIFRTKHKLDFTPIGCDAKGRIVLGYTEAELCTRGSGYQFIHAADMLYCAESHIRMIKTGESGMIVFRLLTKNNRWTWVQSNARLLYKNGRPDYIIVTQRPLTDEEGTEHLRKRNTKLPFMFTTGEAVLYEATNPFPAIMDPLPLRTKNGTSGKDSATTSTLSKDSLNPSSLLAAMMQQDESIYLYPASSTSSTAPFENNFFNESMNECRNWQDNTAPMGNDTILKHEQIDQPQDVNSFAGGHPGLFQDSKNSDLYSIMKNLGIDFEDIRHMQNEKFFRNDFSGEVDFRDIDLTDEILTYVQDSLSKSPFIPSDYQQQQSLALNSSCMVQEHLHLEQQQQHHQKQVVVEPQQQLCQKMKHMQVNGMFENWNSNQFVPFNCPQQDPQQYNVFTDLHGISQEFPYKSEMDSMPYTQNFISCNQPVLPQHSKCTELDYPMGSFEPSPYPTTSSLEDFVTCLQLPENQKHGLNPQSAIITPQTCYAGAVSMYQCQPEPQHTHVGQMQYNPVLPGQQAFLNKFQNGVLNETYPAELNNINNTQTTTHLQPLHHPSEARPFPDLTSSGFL
* marks the source's active call; other numbers are inactive results.

How did COc1ccc(OC)c(NC(=O)c2ccc3c(=O)n(CCc4ccccc4)c(=S)[nH]c3c2)c1 do in these assays?
ADAM10 inh: 8.0; rCAG binder: 3.9; NR3A LBD binder: 14.9*; ADAM17 inh: 1.9; proKLK7 act: -0.2; AHR act: -3.6

Results for O=C(Nc1ccc2c(c1)OCCO2)C(c1ccncc1)n1c(=O)c(-c2cc3ccccc3[nH]2)nc2ccccc21 (stereo not given) ?
ADAM10 inh: -193.0; rCAG binder: 24.3; ADAM17 inh: -88.6; proKLK7 act: -3.7

What do the screens show for `N#Cc1cccc(NC(=O)OCCN2C(=O)CCC23CCC(c2ccc(Cl)cc2)CC3)c1` (stereo not given)?
ADAM10 inh: 1.1; rCAG binder: 3.4; ADAM17 inh: 0.2; proKLK7 act: 0.7

What do the screens show for `COC(=O)C1CN(Cc2cn(CCC3OCCO3)nn2)CCS(=O)(=O)N1Cc1ccc(Cl)cc1` (stereo not given)?
ADAM10 inh: -8.1; rCAG binder: 2.9; ADAM17 inh: -0.9; proKLK7 act: -0.1

What do the screens show for `O=C(O)c1ccc(S(=O)(=O)/N=C2\C=C(Nc3ccccc3F)C(=O)c3ccccc32)cc1`?
ADAM10 inh: -10.9; rCAG binder: 32.6; NR3A LBD binder: 4.2; ADAM17 inh: 1.6; proKLK7 act: 0.1; AHR act: 69.6*

What do the screens show for `Cc1ccnc(Nc2nc(-c3c(C)nc4sccn34)cs2)c1`?
ADAM10 inh: -13.7; rCAG binder: 19.2; NR3A LBD binder: 16.4*; ADAM17 inh: 0.8; proKLK7 act: 0.7; AHR act: -0.7

What do the screens show for `CC(=O)Nc1ccc(S(=O)(=O)Nc2nccc(/C=C/c3ccc(Cl)cc3)n2)cc1`?
ADAM10 inh: -4.0; rCAG binder: 11.1; NR3A LBD binder: 11.7*; ADAM17 inh: -0.3; proKLK7 act: 0.1; AHR act: 5.3

How did CC1=Nc2ccccc2/C1=C\c1nc(-c2ccc(C(F)(F)F)cc2)oc1O do in these assays?
ADAM10 inh: -9.4; rCAG binder: 12.7; NR3A LBD binder: 26.8*; ADAM17 inh: -7.0; proKLK7 act: -0.2; AHR act: 24.1

How did COC(=O)[C@]12C[C@H](CC(=O)NCCCCc3ccccc3)C(=O)N(Cc3ccc(Cl)cc3Cl)C1=C[C@H](COCc1ccccc1)O[C@@H]2C do in these assays?
ADAM10 inh: 7.5; rCAG binder: 8.4; ADAM17 inh: 1.7; proKLK7 act: -0.5

How did O=C(CCc1ccccc1)Nc1sc2c(c1C(=O)O)CCCC2 do in these assays?
ADAM10 inh: -5.8; rCAG binder: 15.7; NR3A LBD binder: 1.0; ADAM17 inh: -3.6; proKLK7 act: 0.6; AHR act: 0.4

How did COC(=O)C1(C(=O)OC)NOC2C(=O)N(N(C)c3ncc(C(F)(F)F)cc3Cl)C(=O)C21 (stereo not given) do in these assays?
ADAM10 inh: 4.8; rCAG binder: 8.9; NR3A LBD binder: -1.6; ADAM17 inh: 4.1; proKLK7 act: -1.4; AHR act: -0.2

How did C=CCc1ccccc1OCCSc1nc2ccc([N+](=O)[O-])cc2s1 do in these assays?
ADAM10 inh: -12.6; rCAG binder: 0.8; NR3A LBD binder: -0.4; ADAM17 inh: -1.8; proKLK7 act: -0.6; AHR act: 55.6*

Results for CC(C)NC(=O)C1(C)CN(S(C)(=O)=O)CC(=O)N1Cc1cccc(C(F)(F)F)c1 (stereo not given) ?
ADAM10 inh: -3.8; rCAG binder: 0.2; ADAM17 inh: -0.5; proKLK7 act: 0.3

How did COc1ccc(NC(=O)c2cc(-c3ccc(C)c(C)c3O)n[nH]2)cc1Cl do in these assays?
ADAM10 inh: 9.5; rCAG binder: 12.9; NR3A LBD binder: 24.5*; ADAM17 inh: -1.6; proKLK7 act: -1.8; AHR act: 10.6

How did CC(=O)c1sc(Nc2ccccn2)nc1C do in these assays?
ADAM10 inh: -22.1; rCAG binder: 0.9; NR3A LBD binder: -2.7; ADAM17 inh: -8.1; proKLK7 act: -0.6; AHR act: 60.6*

How did CCCOc1ccc(C(=O)N2CCC(Oc3cccnc3)CC2)cc1 do in these assays?
ADAM10 inh: 0.7; rCAG binder: -2.5; ADAM17 inh: -2.6; proKLK7 act: -0.2

What do the screens show for `Cc1sc2nc(-c3ccncc3)[nH]c(=O)c2c1-c1ccccc1`?
AHR act: 53.7*

Results for CCN(CC)c1ccc2cc(C(=O)c3cccs3)c(=O)oc2c1 ?
ADAM10 inh: -44.4; rCAG binder: 12.1; ADAM17 inh: -15.4; proKLK7 act: -0.9

How did COC(=O)c1ccc(NC(=O)c2sc3nc(-c4ccccc4)cn3c2C)cc1 do in these assays?
ADAM10 inh: 2.2; rCAG binder: 1.4; NR3A LBD binder: 28.2*; ADAM17 inh: 1.1; proKLK7 act: -0.7; AHR act: 0.4

How did O=C(Nc1ccc(F)cc1)N(Cc1cccs1)Cc1cc2cc3c(cc2[nH]c1=O)OCO3 do in these assays?
ADAM10 inh: -58.8; rCAG binder: 7.0; NR3A LBD binder: -12.2; ADAM17 inh: -15.9; proKLK7 act: -0.1; AHR act: 53.6*

What do the screens show for `CCOc1ccc(N/C=C/C(=O)c2ccc(C)cc2)c([N+](=O)[O-])c1`?
ADAM10 inh: 2.9; rCAG binder: -2.2; NR3A LBD binder: 2.1; ADAM17 inh: -3.8; proKLK7 act: -0.1; AHR act: 2.6

Results for COc1cc(C2CC=C(C(=O)O)C(c3ccccc3F)N2S(=O)(=O)c2ccc(C)cc2)cc(OC)c1OC (stereo not given) ?
ADAM10 inh: 1.8; rCAG binder: 24.1; ADAM17 inh: 0.0; proKLK7 act: -0.8

How did COc1ccc(/C=N\NS(=O)(=O)c2ccc(Br)cc2)cc1COc1ccccc1[N+](=O)[O-] do in these assays?
ADAM10 inh: 6.0; rCAG binder: 10.3; NR3A LBD binder: 25.0*; ADAM17 inh: -0.9; proKLK7 act: -0.2; AHR act: 2.6

How did COc1ccc(NC(=O)NCCCN2CCN(c3ccc(F)cc3)CC2)cc1OC do in these assays?
ADAM10 inh: -7.2; rCAG binder: 3.1; ADAM17 inh: -1.3; proKLK7 act: -0.2

How did COc1ccc(-c2noc(C3CCCN(C(=O)Nc4cc(C)cc(C)c4)C3)n2)cc1 (stereo not given) do in these assays?
ADAM10 inh: 10.0; rCAG binder: 1.5; ADAM17 inh: 5.9; proKLK7 act: 0.6

How did CCOc1ccc(NC(=O)c2ccc(NS(=O)(=O)c3cccc4cccnc34)cc2)cc1 do in these assays?
ADAM10 inh: 0.2; rCAG binder: 2.1; NR3A LBD binder: 17.4*; ADAM17 inh: 0.0; proKLK7 act: -0.2

Results for Cc1nc(C(=O)Nc2ccccc2Cl)cc2c1[nH]c1ccccc12 ?
ADAM10 inh: -8.3; rCAG binder: -57.2; NR3A LBD binder: 1.0; ADAM17 inh: -6.7; proKLK7 act: 0.0; AHR act: 9.9

How did COC(CNC(=O)[C@H](Cc1c[nH]c2ccccc12)NC1(C(=O)NC2CCCCC2)CCCCC1)OC do in these assays?
ADAM10 inh: -6.5; ADAM17 inh: -3.4

Assay outcomes: PubChem, several laboratories
